Among the data in the supplement of paper PMC9492666 are relative cell viability values, retold here.

Structures can show the parent of a compound that is named as a salt.

Common to all, as to details: 72 h
The test system of experiment [1] is HCC1937. In words: relative cell viability, compound alone, vs DMSO (fraction of DMSO control); higher = less growth inhibition.
The subject of experiment [2] is MDA-MB-231. The experiment is described as above.
The test system of experiment [3] is HCC1937. In words: relative cell viability, compound + RSL3, vs DMSO (fraction of DMSO control); higher = less growth inhibition.
Experiment [4] deals with MDA-MB-231. The experiment is described as above.
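Wherever relative cell viability, compound + RSL3, vs DMSO is given: breast cancer cell viability read out with the CCK-8 kit after co-treatment of each compound with the ferroptosis inducer RSL3.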
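Wherever relative cell viability, compound alone, vs DMSO is given: viability read out with the CCK-8 kit in 96-well plates, screening a set of 303 compounds acting on lipid metabolism targets.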

Turning to `COc1ccc(C2(CNC(=O)c3ccc(NC(=O)c4ccco4)cc3)CCOCC2)cc1`, the relative cell viability with HCC1937 [1] came out at 0.84; in the experiment with MDA-MB-231 [2], 0.873.
Consider `COc1cc([C@@H]2Oc3c(O)cc([C@H]4Oc5cc(O)cc(O)c5C(=O)[C@@H]4O)cc3[C@H]2CO)ccc1O` [Silychristin], for which the relative cell viability stood at 1.04 with HCC1937 [1] and 1.02 in the experiment with MDA-MB-231 [2].
On the same counts, the results for `CN1CCN(C(=O)C2C(C(=O)O)[C@H]3CC[C@@H]2O3)CC1` (stereo partly drawn) are 0.568 and 0.616.
On the same counts, the results for `O=C(ON1C(=O)CCC1=O)N1CCN(C(c2ccc(Cl)cc2)c2ccc(Cl)cc2)CC1` [Cravatt Reagent] are 1.26 and 0.975.
On the same counts, the results for `CN(CCOc1ccc(CC2SC(=O)NC2=O)cc1)c1ccccn1` (stereo not drawn) [Rosiglitazone maleate] are 0.841 and 0.86.
As to `CNC(=O)c1cccc(NC(=O)N2CCC(Oc3ccccc3Cl)CC2)c1`, the relative cell viability in the experiment on HCC1937 [1] turned out to be 0.991; in the experiment on MDA-MB-231 [2], 0.974.
`C/C=C(\CC[C@@H](C)[C@H]1CC[C@H]2[C@@H]3CC=C4C[C@@H](O)CC[C@]4(C)[C@H]3CC[C@]12C)C(C)C` [Fucosterol]: the relative cell viability with HCC1937 [1] is 1; in the experiment with MDA-MB-231 [2], 0.968.
On the same counts, the results for `CC1(C)CC[C@]2(C(=O)O[C@@H]3O[C@H](CO)[C@@H](O)[C@H](O)[C@H]3O)CC[C@]3(C)C(=CC[C@@H]4[C@@]5(C)CC[C@H](O[C@@H]6O[C@H](C(=O)O)[C@@H](O)[C@H](O)[C@H]6O[C@@H]6O[C@H](CO)[C@@H](O)[C@H](O)[C@H]6O)C(C)(C)[C@@H]5CC[C@]43C)[C@@H]2C1` [Ginsenoside Ro] are 1.02 and 0.9.
As for `O=C(O)c1cc2c(Cl)c(N3CCN(S(=O)(=O)c4c(Cl)cccc4Cl)CC3)ccc2o1` [Vonafexor], the relative cell viability in the experiment on HCC1937 [1] and with MDA-MB-231 [2] was 1.16 each time.
As for `C[C@@H]1OCC2(CCN(c3cnc(Sc4ccnc(N)c4Cl)c(N)n3)CC2)[C@@H]1N`, the relative cell viability with HCC1937 [1] turned out to be 0.896; in the experiment with MDA-MB-231 [2], 0.996.
For `CCOC(=O)C(C)(C)Oc1ccc(Cl)cc1` [Clofibrate] + COC(=O)c1ccc([C@H]2c3[nH]c4ccccc4c3C[C@H](C(=O)OC)N2C(=O)CCl)cc1 [RSL3], the relative cell viability turned out to be 0.728 with HCC1937 [3] and 0.619 in the experiment on MDA-MB-231 [4].
`COc1cc([C@@H]2Oc3c(O)cc([C@H]4Oc5cc(O)cc(O)c5C(=O)[C@@H]4O)cc3[C@H]2CO)ccc1O` [Silychristin] + COC(=O)c1ccc([C@H]2c3[nH]c4ccccc4c3C[C@H](C(=O)OC)N2C(=O)CCl)cc1 [RSL3]: the relative cell viability in the experiment on HCC1937 [3] stood at 0.567; with MDA-MB-231 [4], 0.66.
On the same counts, the results for `CC(C)=CCC(O)C1=CC(=O)c2c(O)ccc(O)c2C1=O` (single isomer, unassigned; (+)) [(+)-Shikonin] + COC(=O)c1ccc([C@H]2c3[nH]c4ccccc4c3C[C@H](C(=O)OC)N2C(=O)CCl)cc1 [RSL3] are 0.0766 and 0.132.
`COc1ccc(CN2CCC(c3ccc4nc(C(=O)N5CCN(Cc6ccc(C(F)(F)F)cc6)CC5)[nH]c4c3)CC2)cn1`: the relative cell viability in the experiment on HCC1937 [1] worked out at 0.849; in the experiment with MDA-MB-231 [2], 0.795.
`COc1ccc2c(c1)c(CC(=O)O)c(C)n2C(=O)c1ccc(Cl)cc1` [Indometacin] + COC(=O)c1ccc([C@H]2c3[nH]c4ccccc4c3C[C@H](C(=O)OC)N2C(=O)CCl)cc1 [RSL3]: the relative cell viability in the experiment on HCC1937 [3] is 1.01; with MDA-MB-231 [4], 0.61.
As for `COc1ccc(-c2cc(=O)c3c(O)c(OC)c(OC)c(OC)c3o2)cc1OC`, the values for the relative cell viability in the experiment with HCC1937 [1] and with MDA-MB-231 [2] were 0.699 and 0.82, respectively.
As for `CCC(C)(Oc1ccc(C2(c3ccc(OC(C)(CC)C(=O)O)cc3)CCCCC2)cc1)C(=O)O` (stereo not drawn) [Clinofibrate] + COC(=O)c1ccc([C@H]2c3[nH]c4ccccc4c3C[C@H](C(=O)OC)N2C(=O)CCl)cc1 [RSL3], the relative cell viability with HCC1937 [3] amounted to 0.561; with MDA-MB-231 [4], 0.452.
On to `Cc1ccc(C)c(OCCCC(C)(C)C(=O)O)c1` [Gemfibrozil], for which the relative cell viability in the experiment on HCC1937 [1] was found to be 0.736; with MDA-MB-231 [2], 0.783.
`CN(CCOc1ccc(CC2SC(=O)NC2=O)cc1)c1ccccn1` (stereo not drawn) [Rosiglitazone]: the relative cell viability in the experiment on HCC1937 [1] was 1.43; in the experiment on MDA-MB-231 [2], 0.969.
As to `Nn1nnc2ccccc21` [1-Aminobenzotriazole], the relative cell viability came to 1.07 with HCC1937 [1] and 0.937 in the experiment with MDA-MB-231 [2].
Consider `O=C(O)c1ccnc(N2CC(O)(c3ccc(OCc4c(-c5c(Cl)cccc5Cl)noc4C4CC4)cc3Cl)C2)c1` [Cilofexor], for which the relative cell viability with HCC1937 [1] is 0.661; in the experiment with MDA-MB-231 [2], 0.885.
Regarding `O=C(O)c1cccnc1Nc1cccc(C(F)(F)F)c1` [Niflumic acid] + COC(=O)c1ccc([C@H]2c3[nH]c4ccccc4c3C[C@H](C(=O)OC)N2C(=O)CCl)cc1 [RSL3], the relative cell viability worked out at 0.734 in the experiment with HCC1937 [3] and 0.53 in the experiment on MDA-MB-231 [4].
For the molecule `O=S(=O)(c1ccccc1)N(CC(F)(F)F)c1ccc(C(O)(C(F)(F)F)C(F)(F)F)cc1`, the relative cell viability in the experiment on HCC1937 [1] amounted to 0.957; in the experiment on MDA-MB-231 [2] it was 1.23.
Turning to `COc1ccc(Nc2ccn(-c3ccccc3)n2)cc1` + COC(=O)c1ccc([C@H]2c3[nH]c4ccccc4c3C[C@H](C(=O)OC)N2C(=O)CCl)cc1 [RSL3], the relative cell viability amounted to 0.425 in the experiment on HCC1937 [3] and 0.839 with MDA-MB-231 [4].
